Screens: PubChem, NMMLSC
RGS8-Gao = regulators of human RGS8-Galphao interaction; 220,000 tested, 0.34% active; P09471; multiplexed bead flow cytometry, RGS8-Galphao binding; actives lie on both sides; response (percent of control binding), % at 10 µM; in the data active = response below about 60% or above about 140%; inactive = in between;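 also: Galphao activated as the GDP aluminium fluoride complex binding bead-coupled RGS8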
RGS16-Gao = modulates binding between human RGS16 and Galphao; O15492+P09471; bead-based flow cytometry RGS16-Galphao binding, fluorescence; actives lie on both sides; binding response (% of control), % at 10 µM; 220,000 tested, 0.38% active; AID 1441;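 also: Galphao activated by GDP with aluminum fluoride before binding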
Target sequence (O15492 whole entry, looked up): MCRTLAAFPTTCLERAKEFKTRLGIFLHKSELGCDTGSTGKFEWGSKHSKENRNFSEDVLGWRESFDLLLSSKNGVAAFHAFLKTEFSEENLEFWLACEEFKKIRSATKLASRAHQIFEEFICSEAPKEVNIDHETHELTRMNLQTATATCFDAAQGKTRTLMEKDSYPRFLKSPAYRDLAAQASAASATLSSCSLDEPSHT
Target sequence (P09471 whole entry, looked up): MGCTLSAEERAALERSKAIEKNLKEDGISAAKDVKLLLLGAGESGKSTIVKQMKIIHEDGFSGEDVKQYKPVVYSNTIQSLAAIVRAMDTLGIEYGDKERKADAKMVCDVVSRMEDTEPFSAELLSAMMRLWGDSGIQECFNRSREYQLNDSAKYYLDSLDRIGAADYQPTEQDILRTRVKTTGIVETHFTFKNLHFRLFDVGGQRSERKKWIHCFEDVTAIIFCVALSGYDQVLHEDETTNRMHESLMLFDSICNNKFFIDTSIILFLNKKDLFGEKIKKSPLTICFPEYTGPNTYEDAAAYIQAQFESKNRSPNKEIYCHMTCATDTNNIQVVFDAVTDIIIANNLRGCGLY
RGS7-Gao = modulates binding of RGS7 to human Galphao. P09471. Multiplexed bead flow cytometry; actives lie on both sides. binding response (% of control), % at 10 µM. 220,000 tested, 0.35% active; in the data active = binding response below about 49% or above about 150%; inconclusive = no clear call, values can overlap the other calls; inactive = in between;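 also: fluorescent Galphao held in activated GDP-AlF4 state binding bead-coupled RGS7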
RGS4-Gao reg = human RGS4-Galphao interaction regulation; P09471; Multiplexed bead flow cytometry, RGS4-Galphao binding; actives lie on both sides; binding response (% of control), % at 10 µM; 220,000 tested, 0.33% active; in the data active = binding response below about 49% or above about 150%; inactive = in between;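 also: fluorescent Galphao activated with aluminum fluoride binding bead-coupled RGS4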
Avidin bead fluor = compound fluoresces at 488/530 nm on avidin beads. fluorescence (KMESF) at 10 µM. 220,000 tested, 0.38% active. compound fluorescence 488/530 nm, flow cytometry; stronger effect = higher value; in the data active = fluorescence above about 47
GSH bead fluor = compound fluoresces at 488/530 nm on GSH beads; GSH beads flow cytometry, compound fluorescence 488/530 nm; stronger effect = higher value; fluorescence (KMESF) at 10 µM; 190,000 tested, 0.25% active; in the data active = fluorescence above about 89;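 also: glutathione beads carrying GST-tagged Bcl family fusion proteins plus one bare bead set; values are compound well signal with DMSO vehicle wells as background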
RGS-Gao = RGS4-Galphao interaction regulator (human); shares compounds with RGS16-Gao; multiplexed bead flow cytometry, RGS–Galpha-o binding; RGS4–Galpha-o binding response, % at 10 µM; 1,600 tested, 99% active;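 also: fluorescently labeled Galpha-o bound to GDP with aluminium fluoride binding biotinylated RGS beads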
Avidin counter = biotin-avidin bead binding disruption counter-screen. shares compounds with RGS16-Gao. streptavidin beads, fluorescein-biotin binding, flow cytometry. inhibition, % at 10 µM. 1,700 tested, under 10 active;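 active = inhibition above 50%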;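 also: median green fluorescence of gated singlet beads compared with DMSO control wells; 0% = DMSO wells and 100% = complete loss of bead fluorescence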
RGS8-Gao confirm = RGS8-Galphao interaction regulation, single point confirmation; 1,700 tested, 3% active; bead-based flow cytometry RGS8-Galphao binding, fluorescence; actives lie on both sides; AID 1836; shares compounds with RGS16-Gao; binding response (% of control), % at 10 µM; in the data active = binding response below about 72% or above about 130%; inactive = in between;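 also: Galphao activated as GDP AlF4 complex before binding bead RGS8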
RGS7-Gao confirm = RGS7-Galphao interaction regulation, single point confirmation; shares compounds with RGS16-Gao; bead-based flow cytometry RGS7-Galphao binding; actives lie on both sides; response (percent of control binding), % at 10 µM; 1,700 tested, 7.8% active; AID 1837; in the data active = response below about 75% or above about 130%; inactive = in between;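 also: fluorescent Galphao activated with GDP and aluminum fluoride binding bead-coupled RGS7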
RGS16-Gao single = confirmation of regulators of human RGS16-Galphao interaction | shares compounds with RGS16-Gao | bead-based flow cytometry, RGS16-Galphao binding; actives lie on both sides | response (% of control binding), % at 10 µM | 1,700 tested, 4% active | AID 1838; in the data active = response below about 74% or above about 130%; inactive = in between;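 also: Galphao activated as the GDP aluminium fluoride complex binding bead-coupled RGS16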
RGS4-Gao single = RGS4-Galphao interaction regulation, single point confirmation. shares compounds with RGS16-Gao. RGS4-Galphao binding, multiplexed bead flow cytometry; actives lie on both sides. binding response (% of control), % at 10 µM. 1,700 tested, 4% active; in the data active = binding response below about 74% or above about 130%; inactive = in between
RGS19-Gao single = confirmation of regulators of human RGS19-Galphao interaction; shares compounds with RGS16-Gao; bead-based flow cytometry RGS19-Galphao binding; actives lie on both sides; response (percent of control binding), % at 10 µM; 1,700 tested, 5% active; AID 1841; in the data active = response below about 50% or above about 160%; inactive = in between;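 also: 100% = no compound control and 0% = blank background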
Starred values were filed as active, the others as inactive; i = inactive; u = inconclusive; x = no result shown; [ ] = another dose, or the depositor's remark. In the library only some 1.2% were active in any assay of this set; here they are far more common. Unless noted, no rule for the calls is given here.

SMILES	RGS8-Gao	RGS16-Gao	RGS7-Gao	RGS4-Gao reg	Avidin bead fluor	GSH bead fluor	RGS-Gao	Avidin counter	RGS8-Gao confirm	RGS7-Gao confirm	RGS16-Gao single	RGS4-Gao single	RGS19-Gao single
CCSC1=C(C#N)C2(CCCCC2)C(C#N)C(=O)N1 (configuration not stated)	94.2	90.1	87.8	90.8	6	13	x	x	x	x	x	x	x
CCOC(=O)Nc1ccc2c(c1)OCO2	102.6	99.5	101.5	100.7	39	20	x	x	x	x	x	x	x
COc1ccc(/C=C/C(=O)Nc2cc(S(=O)(=O)N3CCOCC3)ccc2C)cc1OC	103.6	102.1	99.9	103.4	12	12	x	x	x	x	x	x	x
CCc1cc2c(=O)c(-c3cnn(-c4ccccc4)c3)c(C)oc2cc1OCC(=O)Nc1cccc(C)c1	128.7	256.8*[activator]	108.7	109.0	14	5	109.0*	-1.3	104.2	93.9	107.0	102.0	134.4
Cc1nn(-c2ccccc2)c(C)c1NC(=O)c1cccs1	80.2	-7.9*	88.1	82.2	9	10	82.2*	0.1	101.1	103.0	100.0	102.7	100.7
Cc1ccc2[nH]c(=O)c(COC(=O)C3CCCCC3)cc2c1	101.4	106.5	u	100.9	3	x	x	x	x	x	x	x	x
CCN1c2cccc3cccc(c23)S1(=O)=O	131.3	151.8	155.0*[activator]	154.7*[activator]	21	32	x	-0.9	101.6	104.4	103.0	101.1	100.0
CCSC(C)CC1CC(=O)CC(=O)C1 (configuration not stated)	x	x	x	x	x	41	x	3.0	96.4	101.0	98.5	99.7	88.1
Cn1c(CO)cnc1-c1ccccc1	132.4	150.3	u	151.4*[activator]	6	x	x	-0.5	99.6	99.1	97.2	102.4	98.7
Cc1nc2sc(C(c3ccccc3)N3CCN(C(=O)c4ccco4)CC3)c(O)n2n1 (configuration not stated)	102	102	103	101	7	71	x	x	x	x	x	x	x
CC(C)(C)C(=O)N1CCN(c2nc3ccccc3o2)CC1	103.2	100.6	97.3	100.7	7	21	x	x	x	x	x	x	x
COC(=O)CNC(c1ccccc1)c1cc(Br)ccc1NC(C)=O (configuration not stated)	73.1	102.3	78.9	93.9	6	18	x	0.9	101.8	102.5	98.3	102.6	105.6
COc1ccc(C)cc1NC(=O)C(Sc1nnc(Nc2cc(C)ccc2OC)s1)c1ccccc1 (configuration not stated)	3.4*	-13.1*	7.2*	10.6*	-3	8	x	-2.2	105.5	109.5	106.6	103.7	97.6
COc1ccc(CNC(=O)CN(CC2CCCO2)C(=O)CNS(=O)(=O)c2ccccc2)cc1 (configuration not stated)	85.8	121.7	208.6*[activator]	128.6	171*	4	128.6*	1.6	102.2	99.8	100.3	101.2	85.6
Cc1cccc(OCC(=O)Nc2ccc(N3CCN(C(=O)c4ccco4)CC3)cc2)c1	101.6	104.9	99.0	105.7	13	35	x	x	x	x	x	x	x
NS(=O)(=O)c1ccc(NC(=O)COC(=O)COc2ccc(Cl)cc2)cc1	100.5	100.2	u	98.5	9	18	x	x	x	x	x	x	x
CCN(CC)c1ccc(NC(=O)Cn2c(C(C)NC(=O)c3ccc(C)cc3)nc3ccccc32)cc1 (configuration not stated)	114.4	191.7*[activator]	152.7*[activator]	212.0*[activator]	33	18	x	-1.0	108.3	99.0	127.7*[activator]	116.8	259.0*[activator]
